What is called AC50 is the concentration giving half of the maximal activity seen.

The values below come from PubChem BioAssay (EPA / NIEHS).

Where “and” joins values, the source holds several entries; their conditions need not be identical. Equal values may be shown once. Where a structure was tested more than once in an assay, its records may differ in their call. Calls of active or inactive are those of the source. The calls were made as follows: active = hit-call score of the fitted dose curve at least 0.9, where 1 is the maximum; inactive = score below 0.9.

Read-out in one assay: Decorin, DCN (gene 1634)
Kind of assay: BSK_MyoF_Decorin: BioMAP Diversity Plus: MyoF Assay for Decorin Biomarker Activity (AID 2284265). The following applies: primary human lung fibroblasts. The essentials: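 Human lung fibroblasts in the MyoF system were exposed to compound for 24 h, after which decorin was quantified by ELISA. Activity was fitted in the positive direction relative to DMSO negative control.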

Assay [1] can be described thus: BSK_MyoF_SRB: Viability Assessment in the BioMAP Diversity Plus: MyoF Assay (AID 2284267).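 Also: total protein by SRB absorbance in parallel cultures as cytotoxicity measure.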 The following applies: primary human lung fibroblasts. The essentials:
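Cytotoxicity in primary human lung fibroblasts is gauged by SRB total-protein staining 24 h after dosing, with DMSO as the negative control.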

Read-out in assay [2]: TIMP metallopeptidase inhibitor 1 (TIMP1), TIMP1 (gene 7076)
Kind of assay: BSK_MyoF_TIMP1: BioMAP Diversity Plus: MyoF Assay for TIMP metallopeptidase inhibitor 1 (TIMP1) Biomarker Activity (AID 2284269). The following applies: primary human lung fibroblasts. The essentials:
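Primary human lung fibroblasts, MyoF multiplex system; chemical exposure 24 h; TIMP-1 by ELISA; positive fitting direction vs DMSO control.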

Read-out in assay [3]: Interleukin-1 alpha (IL1a), IL1A (gene 3552)
Kind of assay: BSK_BF4T_IL1a: BioMAP Diversity Plus: BF4T Assay for Interleukin-1 alpha (IL1a) Biomarker Activity (AID 2284264). The following applies: primary human bronchial epithelial cells with fibroblasts. The essentials:
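Human bronchial epithelial cells co-cultured with dermal fibroblasts, dosed and read at 24 h. Secreted/surface IL-1α quantified by ELISA; gain-of-signal fitted relative to DMSO baseline. Parallel SRB total-protein staining tracked cytotoxicity.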

Read-out in assay [4]: KRT18 (gene 3875)
Kind of assay: BSK_BF4T_Keratin818: BioMAP Diversity Plus: BF4T Assay for Keratin 818 Biomarker Activity (AID 2284266). The following applies: primary human bronchial epithelial cells with fibroblasts. The essentials:
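Co-culture of human bronchial epithelial cells and dermal fibroblasts, chemical exposure 24 h. Keratin 8/18 measured by ELISA; positive-direction fit vs DMSO. SRB total protein run in parallel cultures for cytotoxicity.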

Read-out in assay [5]: Matrix Metallopeptidase 1 (MMP1), MMP1 (gene 4312)
Kind of assay: BSK_MyoF_MMP1: BioMAP Diversity Plus: MyoF Assay for Matrix Metallopeptidase 1 (MMP1) Biomarker Activity (AID 2284268). The following applies: primary human lung fibroblasts. The essentials:
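ELISA readout of MMP1 in primary human lung fibroblast cultures, 24 h post-dosing. Gain of signal versus DMSO vehicle control defines activity. Parallel SRB staining (0.1% after 10% TCA fixation, 560 nm) flags overt cytotoxicity.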

Read-out in assay [6]: Matrix Metallopeptidase 1 (MMP1), MMP1 (gene 4312)
Kind of assay: BSK_BF4T_MMP1: BioMAP Diversity Plus: BF4T Assay for Matrix Metallopeptidase 1 (MMP1) Biomarker Activity (AID 2284270). The following applies: primary human bronchial epithelial cells with fibroblasts. The essentials: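 Co-culture of human bronchial epithelial cells and dermal fibroblasts; MMP-1 levels measured by ELISA 24 hours after chemical dosing, relative to DMSO. Cytotoxicity checked in parallel cultures by SRB total-protein staining.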

Read-out in assay [7]: Matrix Metallopeptidase 3 (MMP3), MMP3 (gene 4314)
Kind of assay: BSK_BF4T_MMP3: BioMAP Diversity Plus: BF4T Assay for Matrix Metallopeptidase 3 (MMP3) Biomarker Activity (AID 2284271). The following applies: primary human bronchial epithelial cells with fibroblasts. The essentials: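 Co-culture of human bronchial epithelial cells and dermal fibroblasts dosed 24 h; MMP-3 measured by ELISA, positive-direction fit versus DMSO. Cytotoxicity tracked by SRB total-protein staining (560 nm) in parallel cultures.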

Read-out in assay [8]: Tissue plasminogen activator (tPA), PLAT (gene 5327)
Description: BSK_BF4T_tPA: BioMAP Diversity Plus: BF4T Assay for Tissue plasminogen activator (tPA) Biomarker Activity (AID 2284272). The following applies: primary human bronchial epithelial cells with fibroblasts. The essentials: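 tPA level quantified by ELISA at 24 h post-treatment in bronchial epithelial/dermal fibroblast co-cultures, gain of signal scored against DMSO baseline. Parallel cultures stained with 0.1% SRB (560 nm) to flag overt cytotoxicity.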

Read-out in assay [9]: Plasminogen Activator Inhibitor-1 (PAI1), SERPINE1 (gene 5054)
Description: BSK_BF4T_PAI1: BioMAP Diversity Plus: BF4T Assay for Plasminogen Activator Inhibitor-1 (PAI1) Biomarker Activity (AID 2284273). The following applies: primary human bronchial epithelial cells with fibroblasts. The essentials:
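Co-culture of human bronchial epithelial cells and dermal fibroblasts exposed to compound for 24 h. PAI-1 measured by ELISA; activity fitted in positive direction versus DMSO. Parallel SRB staining assessed overt cytotoxicity.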

Assay [10] is described as follows: BSK_BF4T_SRB: Viability Assessment in the BioMAP Diversity Plus: BF4T Assay (AID 2284274).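 As to AC50: total cell protein by sulforhodamine B staining as a cytotoxicity measure.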 The following applies: primary human bronchial epithelial cells with fibroblasts. The essentials: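 Co-culture of human bronchial epithelial cells and dermal fibroblasts (BioMAP BF4T) exposed 24 h. Total protein by sulforhodamine B staining (0.1% SRB after 10% TCA fixation, 560 nm) in parallel cultures; fitted vs DMSO.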

Read-out in assay [11]: urokinase Plasminogen Activator (uPA), PLAU (gene 5328)
Description: BSK_BF4T_uPA: BioMAP Diversity Plus: BF4T Assay for urokinase Plasminogen Activator (uPA) Biomarker Activity (AID 2284275). The following applies: primary human bronchial epithelial cells with fibroblasts. The essentials:
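Co-culture of human bronchial epithelial cells and dermal fibroblasts; uPA quantified by ELISA 24 hours after dosing, fitted relative to DMSO. Parallel SRB total-protein staining assessed overt cytotoxicity.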

Read-out in assay [12]: Matrix Metallopeptidase 9 (MMP9), MMP9 (gene 4318)
Description: BSK_BF4T_MMP9: BioMAP Diversity Plus: BF4T Assay for Matrix Metallopeptidase 9 (MMP9) Biomarker Activity (AID 2284276). The following applies: primary human bronchial epithelial cells with fibroblasts. The essentials: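 Co-culture of human bronchial epithelial cells and dermal fibroblasts dosed for 24 h; MMP-9 quantified by ELISA and fitted upward versus DMSO. Cytotoxicity monitored in parallel cultures by SRB total-protein staining at the biomarker time point.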

Read-out in assay [13]: Interleukin-8 (IL8), CXCL8 (gene 3576)
Kind of assay: BSK_IMphg_IL8: BioMAP Diversity Plus: IMphg Assay for Interleukin-8 (IL8) Biomarker Activity (AID 2284277). The following applies: primary human endothelial cells with macrophages. The essentials: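 Co-culture of human venular endothelial cells and macrophages exposed to chemicals for 24 h; IL-8 quantified by ELISA and compared against the DMSO baseline, with SRB total-protein staining in parallel cultures for cytotoxicity.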

Read-out in assay [14]: Intercellular Adhesion Molecule 1 (ICAM1), ICAM1 (gene 3383)
Description: BSK_BE3C_ICAM1: BioMAP Diversity Plus: BE3C Assay for Intercellular Adhesion Molecule 1 (ICAM1) Biomarker Activity (AID 2284278).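 As to outcome: cell-surface ICAM-1 protein level quantified by ELISA.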 The following applies: primary human bronchial epithelial cells. The essentials:
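Measured by ELISA: ICAM-1 expressed by primary human bronchial epithelial cells 24 h after compound treatment, with upward-direction fitting versus DMSO vehicle.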

Read-out in assay [15]: Interferon-inducible T-cell alpha chemoattractant (ITAC), CXCL11 (gene 6373)
Description: BSK_BE3C_ITAC: BioMAP Diversity Plus: BE3C Assay for Interferon-inducible T-cell alpha chemoattractant (ITAC) Biomarker Activity (AID 2284279). The following applies: primary human bronchial epithelial cells. The essentials:
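Steps: dose human bronchial epithelial cells with chemical; incubate 24 h; measure I-TAC by ELISA; fit endpoint in positive direction against DMSO control. Cytotoxicity was checked in parallel cultures by SRB staining at harvest.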

Read-out in assay [16]: Interleukin-8 (IL8), CXCL8 (gene 3576)
Kind of assay: BSK_BE3C_IL8: BioMAP Diversity Plus: BE3C Assay for Interleukin-8 (IL8) Biomarker Activity (AID 2284280). The following applies: primary human bronchial epithelial cells. The essentials:
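ELISA read-out of IL-8 in human lung bronchial epithelial primary cell cultures, 24 h post-dosing; endpoint analysed as signal increase relative to DMSO baseline.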

Read-out in assay [17]: Epidermal growth factor receptor (EGFR), EGFR (gene 1956)
Description: BSK_BE3C_EGFR: BioMAP Diversity Plus: BE3C Assay for Epidermal growth factor receptor (EGFR) Biomarker Activity (AID 2284281). The following applies: primary human bronchial epithelial cells. The essentials: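 Primary human lung bronchial epithelial cells; compound, 24 h; EGFR measured by ELISA; positive-direction fit vs DMSO baseline.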

Read-out in assay [18]: KRT18 (gene 3875)
Description: BSK_BE3C_Keratin818: BioMAP Diversity Plus: BE3C Assay for Keratin 818 Biomarker Activity (AID 2284282). The following applies: primary human bronchial epithelial cells. The essentials: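 BE3C: human bronchial epithelial primary cells, 24 h exposure, Keratin 8/18 ELISA; DMSO = negative control/baseline; cytotoxicity by parallel SRB stain (0.1% SRB after 10% TCA fixation, 560 nm).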

Read-out in assay [19]: Matrix Metallopeptidase 9 (MMP9), MMP9 (gene 4318)
Description: BSK_BE3C_MMP9: BioMAP Diversity Plus: BE3C Assay for Matrix Metallopeptidase 9 (MMP9) Biomarker Activity (AID 2284283). The following applies: primary human bronchial epithelial cells. The essentials: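 Human primary bronchial epithelial cells in the BE3C system were dosed with compound for 24 h. MMP-9 was measured by ELISA, and the positive-direction response was fitted relative to DMSO as baseline. Parallel SRB staining gauged cytotoxicity.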

In the case of `CCCCCCCCCCCCCC[N+](C)(C)C`, the half-maximal activity concentration (AC50) in the assay with Decorin, DCN (gene 1634) was 28.4 µM (active); in assay [1], 5.25 µM (active); in [2], 3.32 µM (active).

For `C[C@@H]1C[C@H]2[C@@H]3CCC4=CC(=O)C=C[C@]4(C)[C@@]3(F)[C@@H](O)C[C@]2(C)[C@@]1(O)C(=O)COP(=O)(O)O`, the outcome in assay [3] was “inactive”; with Decorin, DCN (gene 1634), “inactive”; with KRT18 (gene 3875) [4], “inactive”; in [1], “inactive”; in assay [5], “inactive”; in assay [2] it was “inactive”. Besides, the result in [6], in [7], in [8], in assay [9], in [10] and in [11] was inactive. Besides, the outcome (in assay [12]; in assay [14]; in assay [15]; in assay [17]; with KRT18 (gene 3875) [18]; in assay [19]) was inactive. Also, the AC50 in assay [2] was 0.562 µM (active); in [13], 309 nM (active) and 884 nM (active); in assay [16] it was 1.6 µM (active) and 182 nM (active).

As for `FC(F)(I)C(F)(F)C(F)(F)C(F)(F)C(F)(F)C(F)(F)I`, the concentration at half-maximal activity (AC50) in assay [3] is 22.7 µM (active) [middle of 5 runs]; with Decorin, DCN (gene 1634), 7.74 µM (active) [middle of 5 runs]; in assay [1] it was 7.31 µM (active) [middle of 5 runs]; in [2] it was 7.01 µM (active) [middle of 5 runs]; in [6], 23.4 µM (active) [middle of 5 runs]; in [7], 19.3 µM (active) [middle of 4 runs]. For the same compound, the half-maximal activity concentration (AC50) is 7.56 µM (active) [middle of 5 runs] in [8]; 19.3 µM (active) [middle of 5 runs] in assay [9]; 21.9 µM (active) [middle of 5 runs] in assay [10]; 14.4 µM (active) [middle of 5 runs] in assay [11]; 18.9 µM (active) [middle of 5 runs] in assay [12]; 47.1 µM (active) [middle of 4 runs] in [13]. Moreover, the values for the concentration at half-maximal activity (AC50) in assay [14], in assay [15] and in assay [16] were 32.3 µM (active) [middle of 5 runs], 20.4 µM (active) [middle of 5 runs] and 19.6 µM (active) [middle of 5 runs], respectively. The outcome in [5], in [7] and in [13] was inactive.

For `OCCC(F)(F)C(F)(F)C(F)(F)C(F)(F)C(F)(F)C(F)(F)F`, the outcome in assay [3] is “inactive”; with Decorin, DCN (gene 1634), “inactive”; in the assay with KRT18 (gene 3875) [4], “inactive”; in assay [1], “inactive”; in assay [5] it was “inactive”; in assay [2] it was “inactive”. The result in assay [6], in [7], in assay [8], in assay [9], in assay [10] and in assay [11] was inactive. The outcome in assay [12], in [13], in [14], in [15], in [16] and in [17] was inactive. In addition, the outcome (with KRT18 (gene 3875) [18]; in assay [19]) was inactive.
